Screens deposited in PubChem by National Center for Advancing Translational Sciences (NCATS).
TbPYK inhibitor: T. brucei pyruvate kinase inhibition; Q57TT1; AID 624173; hit rate 0.12% among 410,000; TbPYK enzyme, Kinase-Glo Plus ATP luminescence, 45 min; Potency, µM (doses to about 76.8 µM), most hits filed as inhibitors; also: nearly all actives have a fitted effect of over 50% in size
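Screened from lowest to highest concentration, compounds were pinned into TbPYK/substrate mixtures, and ADP (130 uM final) was added. Plates sat at room temperature for 45 min prior to Kinase-Glo Plus detection by luminescence.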
Shiga toxin inh: inhibitors of Shiga toxin in Vero cells; Vero cells, Shiga toxin protein synthesis inhibition reporter; inhibition, % at 38.7 µM; hit rate 9.2% among 290,000; AID 2315; in the data active = inhibition mostly above about 28%, no sharp cut-off; inactive = mostly below about 43%
RE007 growth inh: less growth of the S. pombe RE007 Vpr strain. AID 651644. hit rate 0.21% among 360,000. S. pombe RE007 Vpr strain, BacTiter-Glo ATP luminescence, 24 h. Potency, µM (top dose mostly 92.2 µM), hits mostly inhibitors; active = well fitted falling curve with a large enough effect; inconclusive = small, poorly fitted or top-dose-only effect; inactive = no such curve, though single readings can be large or run the other way; also: nearly all actives have a fitted effect of over 50% in size
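Fission yeast strain RE007, carrying one chromosomally integrated HIV-1 vpr copy, was seeded at OD 0.01 in PMG+AL medium with 23 nL pinned compound. After 24 h at 30 °C and 99% humidity, viability was read by BacTiter-Glo luminescence.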
FBPA Giardia inh: blocks Giardia fructose-bisphosphate aldolase activity | A8B2U2 | purified Giardia FBPA | Potency, µM (titrated, usually from 59.6 µM), most hits filed as inhibitors | hit rate 0.71% among 290,000 | AID 2451; also: nearly all actives have a fitted effect of over 55% in size
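40 nM FBPA preincubated 10 min at RT with compound (up to 57.5 uM final), then substrate plus GAPDH/TPI/NAD/arsenate coupling and diaphorase/resazurin added. Fluorescence read after 20 min at RT, 525/598 nm.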
Cycloheximide cs: counter-screen for Shiga toxin inhibitors: cycloheximide protein synthesis inhibition; max response, %; cell reporter, cycloheximide protein synthesis inhibition counterscreen; hit rate 12% among 300,000; in the data active = max response mostly above about 13%, no sharp cut-off; inactive = mostly below about 14%; also: read at 38.3 µM for the half of the compounds with a filed dose
LmPK inh: blocks Leishmania mexicana pyruvate kinase activity. Potency, µM (titrated, usually from 57.5 µM), usual class: inhibitors. purified LmPK, Kinase-Glo ATP luminescence, 1 h. hit rate 0.37% among 290,000
Target sequence (Q27686 whole entry, looked up): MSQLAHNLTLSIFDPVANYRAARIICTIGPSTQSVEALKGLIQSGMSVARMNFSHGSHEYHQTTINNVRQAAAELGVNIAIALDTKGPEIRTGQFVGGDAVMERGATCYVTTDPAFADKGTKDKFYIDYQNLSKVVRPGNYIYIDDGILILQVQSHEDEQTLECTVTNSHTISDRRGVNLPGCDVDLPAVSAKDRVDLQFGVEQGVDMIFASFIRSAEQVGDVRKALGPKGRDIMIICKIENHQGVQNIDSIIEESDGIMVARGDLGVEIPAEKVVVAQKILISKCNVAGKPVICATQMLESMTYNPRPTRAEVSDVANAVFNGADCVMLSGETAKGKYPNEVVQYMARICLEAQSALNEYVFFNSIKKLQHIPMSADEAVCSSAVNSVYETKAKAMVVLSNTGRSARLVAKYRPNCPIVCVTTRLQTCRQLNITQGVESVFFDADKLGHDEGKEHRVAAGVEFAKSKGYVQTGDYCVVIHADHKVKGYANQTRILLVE
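Kinase-Glo luminescence read after 1 h RT reaction of 0.1 nM LmPK with 0.5 mM PEP and 0.1 mM ADP. Activity scaled between uninhibited and enzyme-free controls.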
A number is an active result; 0 = inactive; ? = inconclusive; - = no result shown; [ ] = dose if it differs, or a comment. Many of the other results were omitted from the sample, so hits are more common in it than they were. Unless noted, calls follow the shape of the dose curve; as a rule, active = well fitted curve in the direction sought with a large enough effect; inconclusive = small, poorly fitted or top-dose-only effect, or another doubt; inactive = no such curve, though single readings can be large; an effect the other way counts as inactive or inconclusive.

SMILES	TbPYK inhibitor	Shiga toxin inh	RE007 growth inh	FBPA Giardia inh	Cycloheximide cs	LmPK inh
COc1ccc(N2CC(C(=O)N(C)CC(=O)Nc3ccc(Cl)c(C(F)(F)F)c3)CC2=O)c(OC)c1 (configuration not stated)	0	-	0	-	-	-
CCCOC1CCCN(C(=O)CCc2nnc(-c3ccc4c(c3)OCO4)o2)C1 (configuration not stated)	0	117.4	0	-	46.3	0
O=C(c1cc(COc2ccc(F)cc2Cl)on1)N1CCC(OCc2cccnc2)CC1	0	0	0	0	0	0
CSc1ccccc1NC(=O)C(=O)c1c[nH]c2ccccc12	0	117	0	0	42	0
CS(=O)(=O)Nc1ccccc1-c1ccc2nccn2c1	0	-	0	-	-	-
COc1cccc(C(=O)COC(=O)c2cccs2)c1	0	76	0	-	38	0
O=C(Nc1ccccc1F)C1COc2ccccc2O1 (configuration not stated)	0	43	0	0	33	0
COc1ccc(/C=C2\N=C3CCCCCN3C2=O)cc1OC	0	0	0	0	0	0
c1ccc(Cc2cc(-c3ccccc3)on2)cc1	0	90	0	0	36	0
COc1ccc(OCCCC(=O)Nc2nccs2)cc1	0	0	0	0	12.7	0
CCOC(=O)C(CCC(C)=O)C(=O)c1ccccc1 (configuration not stated)	0	0	0	0	0	0
Cc1c(C)c2ccc(OC3CCCCC3=O)cc2oc1=O (configuration not stated)	0	0	0	0	24	0
O=C(OCn1ncc(Cl)c(Cl)c1=O)c1ccc(C(F)(F)F)cc1	0	0	0	0	0	0
N#Cc1c2n(c3c(=O)[nH]cnc13)CCCC2	0	0	0	0	0	0
CCSc1nnc(NC(=O)c2ccccn2)s1	0	60	11µM	?	45	?
Cc1cc(C)n(Cc2ccccc2)c(=O)c1S(=O)(=O)c1ccccc1	0	0	0	0	0	0
Cc1ccc(NC(=O)CN2C(=O)c3ccccc3S2(=O)=O)c(C)c1	0	0	0	0	0	0
CN(C)S(=O)(=O)c1cccc(-c2cn3cc(Cl)ccc3n2)c1	0	0	0	0	28	0
Cc1ccc(C(=O)Cn2cnc3ccccc3c2=O)cc1	0	75.7	0	0	30.4	0
C=C(C)C1CC=C(C)/C(=N/NC(=O)COc2ccccc2Cl)C1 (configuration not stated)	0	0	0	0	0	0
CCOC(=O)CN1C(=O)C(Sc2n[nH]c(-c3ccccc3)n2)CCc2ccccc21 (configuration not stated)	0	0	0	0	0	0
COc1ccc(CCNC(=O)c2ccc3ccccc3n2)cc1	0	69	0	0	52	0
Cc1ccc(OCCn2c(=O)n(C)c3ccccc32)cc1	0	105	0	0	42	0
CCc1ccccc1NC(=O)Nc1cccc(F)c1	0	0	0	0	0	0
CC(C)c1ccc(NC(=O)COC(=O)C2=COCCO2)cc1	0	0	0	0	33	0
SMILES	TbPYK inhibitor	Shiga toxin inh	RE007 growth inh	FBPA Giardia inh	Cycloheximide cs	LmPK inh
Cc1cc(OCC(=O)Nc2ccc(N3CCN(C)CC3)cc2)ccc1Cl	0	77	0	0	38	0
Cc1ccc(Nc2c([N+](=O)[O-])c(=O)oc3ccccc23)cc1	0	0	0	0	0	0
C=C(C)CN=C1NN=C(c2cc(C)n(-c3ccc(C)cc3)c2C)CS1	0	0	0	0	0	0
CCOc1ccc(-n2c(C)c(C(=O)OC)c3cc(O)ccc32)cc1	0	0	0	0	0	0
Cc1nn(-c2ccccc2)c2nc(C3CC3)cc(C(=O)Nc3ccc(F)cc3)c12	0	-	-	-	-	-
Cc1ncsc1C(=O)Nc1nc2c(s1)CCCC2	?	106	?	0	62	?
CN1CC[C@]23c4c5ccc(O)c4OC2C(O)CCC3[C@H]1C5 (some centres not stated)	0	-	-	-	-	-
CCOC(=O)CNC(=O)c1cc(-c2ccc3c(c2)OCCO3)oc1C	0	63	0	0	44	0
CCC(C)(C)C1CCc2[nH]nc(C(=O)NCCCNC(=O)OC(C)(C)C)c2C1 (configuration not stated)	0	-	0	-	-	-
COc1ccc(CN2C(=O)C(CC(=O)NC3CCCCC3)CC(C(=O)N(C)C)=C2C)cc1 (configuration not stated)	0	-	0	-	-	-
COc1ccc(NC(=O)CN2CCCC(C)C2)c([N+](=O)[O-])c1 (configuration not stated)	0	32	0	0	17	0
Nc1nc(CCl)nc(Nc2ccc3ccccc3c2)n1	0	90	0	0	74	0
Clc1ccc2nc(CSc3nnc(-c4c[nH]c5ccccc45)o3)cn2c1	0	-	0	-	-	-
O=C(NC(=S)NCCc1ccccn1)c1ccco1	0	0	0	0	23	0
CC(C)c1ccc(NC(=O)Nc2nc(CN)cs2)cc1	0	-	0	-	-	-
CSc1ccccc1NC(=O)Nc1cccc(F)c1	0	41	0	0	22	0
CC(=O)Nc1ccc(N=C(C2=C(O)c3ccccc3C2=O)c2ccccc2)cc1	0	63	0	0	44	0
Cc1ccc(C(=O)OCn2ncc(Cl)c(Cl)c2=O)cc1	0	0	50µM	0	0	0
c1cc(-c2noc(CCC3CCCC3)n2)ccn1	0	0	0	0	17	0
Cc1ccc(Nc2ccc(C(=O)O)cc2N)cc1	0	0	0	0	22	0
Cc1ccc(C)c(-c2ccc(=O)n(C(C)C(=O)Nc3ccccc3C(F)(F)F)n2)c1 (configuration not stated)	0	-	-	-	-	-
CCOC(=O)c1c(C)oc2ncnc(N3CCN(c4ccccc4OC)CC3)c12	0	-	-	-	-	-
CC(C)c1ccc(C(=O)NNC(=O)C2C3CCC(C3)C2C(=O)O)cc1 (configuration not stated)	-	101.2	-	-	39.1	0
CC(=O)Nc1cccc(C(=O)OCC(=O)NC(=O)c2ccccc2)c1	0	-	0	-	-	-
FC(F)(F)c1cc(-c2ccccc2)nc(N2CCOCC2)n1	0	0	0	0	0	0
O=C(COc1ncnc2ccccc12)NCCc1ccccc1	0	0	0	0	0	0
O=C(C[N+]12CCC(CC1)C(CO)C2)c1ccc(Br)cc1 (configuration not stated)	0	0	0	0	7.3	0
N#Cc1cn(CCOc2ccccc2F)c2ccccc12	0	0	0	0	18	0
Cc1cc2oc(=O)cc(CN3CCC(C)CC3)c2c(C)c1Cl	0	0	0	0	0	0
COc1ccc(-c2cc3c(=O)n(CC(=O)NCCCc4ccccc4)ncn3n2)cc1	0	26.3	0	0	16.2	0
